# According to ChEMBL document CHEMBL3988442, “University of Dundee, Small-Polar-MMV Screening Library” (2021):
# Among all 69,000 compounds or so, about 950 (1.4%) showed an effect of 50% or more. The sample holds strong results, similar compounds and a random draw of the others, so the mix is not that of the screen.
# Test system: Mycobacterium tuberculosis
# Assay: Cornell M. t heat shock assay; note: in the data most compounds retested in dose-response had high values
# Format: functional, organism-based
# Set-up: dose or concentration left out as unconfirmed
row,SMILES,Percent Effect [%]
1,Cc1ccc(OCc2nc(CNCCn3cccn3)cs2)cc1,94.11
2,CC(C)[C@H](N)CC(=O)Nc1nc(-c2cnc(N3CCOCC3)nc2)cs1.Cl,-24.08
3,COc1cc(N2C[C@@H]3COC[C@]3(COCc3cccc(C)n3)C2)ncn1.O=C(O)C(F)(F)F.O=C(O)C(F)(F)F,1.772
4,COc1ccc(F)cc1C(=O)N1C[C@H]2C[C@H](OC)C[C@H]2C1,-3.804
5,CC(O)CN1CCC(CNCc2c[nH]nc2C(C)(C)C)CC1 (stereo not given),0.7064
6,COCC1Cn2nnc(-c3cnn(C)c3)c2CN1Cc1cccs1.O=C(O)C(F)(F)F (stereo not given),17.22
7,CN(C)CC(=O)N1CCC2(CCc3cc(-c4cccnc4)ccc32)CC1.O=C(O)C(F)(F)F.O=C(O)C(F)(F)F,53.15
8,Cc1cnc(CNc2c(F)cccc2-n2cccn2)o1,105
9,O=C(CNc1cccc(S(=O)(=O)C(F)F)c1)NCc1ccco1,18.67
10,Cc1cc2c(cc1CNC(Cc1cccs1)c1nccs1)OCO2.Cl (stereo not given),5.172
11,CN(Cc1nc(N)nc(N(C)C)n1)Cc1cccc2ccccc12,-5.133
12,Cc1cccc(CN2C[C@@H]3COC[C@]3(CNC(=O)C3CC3)C2)c1.O=C(O)C(F)(F)F,2.9
13,CCCN1C[C@H]2CC[C@@H]1CN(Cc1ccc(-n3cccn3)cc1)C2,105.3
14,COc1ccc2nnc(C(=O)NCC3CCCC3)nc2c1,44.72
15,CC(=O)c1c(C)nn(CC(=O)Nc2ccc(Br)cc2)c1C,105.9
16,O=C(O)C(F)(F)F.O=C(c1ccncn1)N1CCC[C@]2(C[C@H](Oc3ncccc3F)CO2)C1,-22.98
17,O=C(CN1CCN(c2ccc3nncn3n2)CC1)NC1CCCC1,59.84
18,CC(C)C(=O)N1CC[C@@H]2[C@H](CC1)N(Cc1cccnc1)CCS2(=O)=O.O=C(O)C(F)(F)F.O=C(O)C(F)(F)F,-30.61
19,CCc1ocnc1C(=O)N1CCOC(CCCC(C)C)C1 (stereo not given),2.233
20,CCN1CCN(C)C(=O)C12CCN(C(=O)Cc1ccccn1)CC2.O=C(O)C(F)(F)F,3.493
21,Cc1cnn(CCNCc2ccc(OCc3csc(C)n3)cc2)c1,5.493
22,CO[C@@H]1CCN(Cc2cccs2)[C@@H]2CN(Cc3ccncc3)C[C@@H]21.O=C(O)C(F)(F)F.O=C(O)C(F)(F)F.O=C(O)C(F)(F)F,42.16
23,O=C(Cc1cccc(F)c1F)NS(=O)(=O)c1ccc(Cl)cc1F,-11.18

row,SMILES,Percent Effect [%]
1,Cl.NC1CCc2nc(-c3ccncc3)nc(Nc3cccc(F)c3)c2C1 (stereo not given),82.22
2,CCn1ncc2c1CN(C(=O)c1cscn1)CC2COC.O=C(O)C(F)(F)F (stereo not given),5.615
3,CC/N=c1\nc(NCC)nc2n1C(O)(Nc1cccc(Cl)c1Cl)CS2 (stereo not given),0.756
4,COc1cc(-c2ccc(F)c3c2OC(CN)C3)cc(OC)c1OC (stereo not given),-5.435
5,Cc1cccc(CN2C[C@@H](C)[C@@]3(CCN(CC(=O)N(C)C)C3=O)C2)c1.O=C(O)C(F)(F)F,-6.766
6,CN(C)CCn1c2c(ccc1=O)CCN(Cc1cnn(C)c1)CC2.O=C(O)C(F)(F)F.O=C(O)C(F)(F)F,10.2
7,CCOC1COC2(CCN(CC3CCOCC3)CC2)C1.O=C(O)C(F)(F)F (stereo not given),-19.84
8,CC(C)Nc1oc(-c2ccc(S(=O)(=O)N(C)C)o2)nc1C#N,-8.92
9,COc1ccc(O[C@H]2COCCN(Cc3c[nH]c4ccccc34)C2)cc1,47.94
10,O=C(N1CCCC1)N1CCc2onc(COc3cccnc3)c2C1.O=C(O)C(F)(F)F,-4.712
11,Cc1nc(CN2C(=O)COC3(CCN(Cc4ccsc4)CC3)C2C)cs1.O=C(O)C(F)(F)F (stereo not given),-25.28
12,CN(CCO)Cc1cc(Cl)ccc1OCC(O)CN1CCCCCC1 (stereo not given),54.32
13,Cc1cccc(C(=O)N2CCN(c3ccccc3F)CC2)n1,-5.532
14,CCC(=O)N1CCC2(CC1)C(=O)N(Cc1cccnc1)CCN2C.O=C(O)C(F)(F)F.O=C(O)C(F)(F)F,-1.837
15,CSCC[C@@H](CO)Nc1ccc(-c2nc(-c3ccccc3F)no2)cn1,-33.46
16,CCn1nc(C)c(CNC(=O)c2nnc3ccc(OC)cc3n2)c1C,-6.041
17,COc1cccc(S(=O)(=O)NC(=O)CC2CCCC2)c1,1.853
18,Cc1cccnc1CN1CC[C@H](Oc2cccc(F)c2)[C@@](C)(O)C1,104.4
19,CCC(C)S(=O)(=O)N1CCc2nc(C3CCNCC3)ncc2C1.Cl (stereo not given),-3.075
20,CC(C)(C)c1nc(CN2CCCC2c2nnc3ccccn23)no1 (stereo not given),0.5342
21,Cc1nnc(NC(=O)CN2CCCC(Cn3cncn3)C2)s1 (stereo not given),2.027
22,COc1cccc(C(NCc2ccc(SC)cc2)c2nccn2C)c1 (stereo not given),112.8
